Source: PubChem BioAssay (EPA / NIEHS)
Some structures have more than one record in an assay (separate samples or runs), and their calls can disagree. Active and inactive are the calls of the source. How the source made its calls: active means hit-call score of the fitted dose curve at least 0.9, where 1 is the maximum; inactive means score below 0.9.

Read-out: TIMP metallopeptidase inhibitor 2 (TIMP2), TIMP2 (gene 7077)
Assay: BSK_KF3CT_TIMP2: BioMAP Diversity Plus: KF3CT Assay for TIMP metallopeptidase inhibitor 2 (TIMP2) Biomarker Activity (AID 2283071)
Settings: primary human keratinocytes with fibroblasts; actives raise or lower the signal
Experimental: BSK_KF3CT is a cell-based, multiplexed-readout assay that uses keratinocytes and foreskin fibroblasts, a human skin primary cell co-culture, with measurements taken at 24 hours after chemical dosing in a 96-well plate.BSK_KF3CT_TIMP2 is an assay component measured in the BSK_KF3CT assay. It measures TIMP-2 antibody related to regulation of gene expression using ELISA technology.Data from the assay component BSK_KF3CT_TIMP2 was analyzed into 1 assay endpoint. This assay endpoint, BSK_KF3CT_TIMP2, was analyzed with bidirectional fitting relative to DMSO as the negative control and baseline of activity. Using a type of binding reporter, gain or loss-of-signal activity can be used to understand changes in the signaling as they relate to the gene TIMP2. Furthermore, this assay endpoint can be referred to as a primary readout, because this assay has produced multiple assay endpoints where this one serves a signaling function. To generalize the intended target to other relatable targets, this assay endpoint is annotated to the protease inhibitor intended target family, where the subfamily is metalloproteinase inhibitor.
The levels of cell surface (or secreted, indicated by the prefix "s") biomarker endpoints were measured by ELISA. Overt cytotoxicity to cells in confluent adherent cultures (all systems other than the BT system) was assessed by measuring total protein levels using sulforhodamine B (SRB) staining in parallel cultures at the time of biomarker measurements, indicated as SRB endpoints. For proliferation assays for adherent cell types, individual cell types are cultured at sub-confluence and relative cell numbers quantified by SRB staining at time points optimized for each system (48 h: 3C and CASM3C systems; 72 h: BT and HDF3CGF systems; 96 h: SAg system). SRB was performed by staining cells with 0.1% SRB after fixation with 10% TCA and reading wells at 560 nm.Viability and proliferation of PBMC (T cells) was quantified by Alamar Blue reduction for the SAg and BT systems. For PBMC viability (referred to as PBMC Cytotoxicity within the assay endpoint names), cells were plated (75,000/well in a 96-well plate) and then chemical samples added for 1 h before addition of activators, SEB and TSST-1 (20 ng/mL final concentration each). Cells were incubated for 90 h. Then, Alamar Blue (20 uL/well) (Invitrogen, Cat DAL1100) was added for 6 h, and the plates were read with a fluorescence microplate reader at 546/580 nm (excitation/emission). For PBMC proliferation, cells were plated and activated as above but incubated for only 16 h prior to addition of Alamar Blue. Plates were read after 6 h.

SMILES | AC50 | outcome
CC(C)N(C(=O)CCl)c1ccccc1 | 14.2 µM (active) | 
CC(C)(C)c1ccccc1O |  | inactive
Nc1ccc(N)cc1 |  | inactive
Cc1cc(Cl)ccc1OC(C)C(=O)O (stereo not given) |  | inactive
Cc1cccc(OP(=O)(Oc2cccc(C)c2)Oc2cccc(C)c2)c1 |  | inactive
O=[N+]([O-])c1ccc(Nc2ccccc2)cc1 |  | inactive
O=C(O)C1(c2ccc3c(c2)OC[C@H](Cc2ccc(-c4ccccc4)cc2)[C@H]3O)CCCC1 | 14 µM (active) | 
CCOP(=S)(OCC)OP(=S)(OCC)OCC | 20 µM (active) | 
C=CC(Cl)CCl (stereo not given) | 0.181 µM (active) | 
Cc1c([N+](=O)[O-])c(C)c([N+](=O)[O-])c(C(C)(C)C)c1[N+](=O)[O-] |  | inactive
Oc1c(Br)cc(Br)cc1Br |  | inactive
Cc1cc(C(C)(C)c2ccc(O)c(C)c2)ccc1O | 12.2 µM (active) | 
CCOC(=O)CC(=O)CCl |  | inactive
OCCN(CCO)CCO |  | inactive
Oc1ccc(Cc2ccc(O)cc2)cc1 |  | inactive
O=C1C=CC(=O)c2ccccc21 | 1.67 µM (active) | 
CCC(C)(C#N)N=NC(C)(C#N)CC (stereo not given) |  | inactive
Cc1ccc2nc3sc(=O)sc3nc2c1 | 2.5 µM (active) | 
Cc1cc(Cl)ccc1N |  | inactive
c1ccc(-c2cccc(-c3ccccc3)c2)cc1 |  | inactive

SMILES | AC50 | outcome
Oc1cccc(-c2ccccc2)c1 | 35 µM (active) | 
Cc1ccc(OP(=O)(Oc2ccc(C)cc2C)Oc2ccc(C)cc2C)c(C)c1 |  | inactive
CN(C)C(=S)S |  | inactive
CCOP(=O)(OCC)OC(=CCl)c1ccc(Cl)cc1Cl | 25.7 µM (active) | 
Clc1cccc(Cl)c1 |  | inactive
CC1(C)[C@H](C(=O)O[C@H](C#N)c2cccc(Oc3ccccc3)c2)[C@@H]1/C=C(\Cl)C(F)(F)F | 0.525 µM (active) | inactive
[Cl][Sn]([c]1ccccc1)([c]1ccccc1)[c]1ccccc1 | 0.209 µM (active) | 
O=C(CCl)NCO |  | inactive
O=[N+]([O-])c1cccc2ccccc12 |  | inactive
Cc1cc(C)cc(C)c1 |  | inactive
CCOC(=O)CCN(SN(C)C(=O)Oc1cccc2c1OC(C)(C)C2)C(C)C |  | inactive
CCN(CC)C(=O)C(Cl)=C(C)OP(=O)(OC)OC |  | inactive
COc1ccccc1N |  | inactive
CCCCN(CCCC)C(=S)[S-].CCCCN(CCCC)C(=S)[S-].[Ni+2] |  | inactive
O=S(=O)(C(Cl)(Cl)Cl)C(Cl)(Cl)Cl | 2.25 µM (active) | 
O=S(=O)(c1ccc(Cl)cc1)c1cc(Cl)c(Cl)cc1Cl | 12.7 µM (active) | 
Cc1ccccc1OP(=O)(Oc1ccccc1C)Oc1ccccc1C | 5.54 µM (active) | 
N#Cc1cccnc1 |  | inactive
O=C(Cc1ccccc1)OCCc1ccccc1 |  | inactive
